Measurements as given in the supplement of paper PMC11732987, “Enantioselective OTUD7B fragment discovery through chemoproteomics screening and high-throughput optimisation” (Communications Chemistry, 2025).

Columns and labels:
Experiment in all cases: log2 ratio of Biotin-Ahx-Ub-VS probe labelling (fragment/DMSO); higher = less target engagement (more negative = stronger competition), active = hit call of the paper (q ≤ 0.05, log2 ratio ≤ -1)
Conditions in all cases: compound concentration: 200 uM; treatment time: 3 h
USP34 = USP34 (UniProt Q70CQ2)
Chain of USP34 (Q70CQ2 whole entry, the tested form may be a part): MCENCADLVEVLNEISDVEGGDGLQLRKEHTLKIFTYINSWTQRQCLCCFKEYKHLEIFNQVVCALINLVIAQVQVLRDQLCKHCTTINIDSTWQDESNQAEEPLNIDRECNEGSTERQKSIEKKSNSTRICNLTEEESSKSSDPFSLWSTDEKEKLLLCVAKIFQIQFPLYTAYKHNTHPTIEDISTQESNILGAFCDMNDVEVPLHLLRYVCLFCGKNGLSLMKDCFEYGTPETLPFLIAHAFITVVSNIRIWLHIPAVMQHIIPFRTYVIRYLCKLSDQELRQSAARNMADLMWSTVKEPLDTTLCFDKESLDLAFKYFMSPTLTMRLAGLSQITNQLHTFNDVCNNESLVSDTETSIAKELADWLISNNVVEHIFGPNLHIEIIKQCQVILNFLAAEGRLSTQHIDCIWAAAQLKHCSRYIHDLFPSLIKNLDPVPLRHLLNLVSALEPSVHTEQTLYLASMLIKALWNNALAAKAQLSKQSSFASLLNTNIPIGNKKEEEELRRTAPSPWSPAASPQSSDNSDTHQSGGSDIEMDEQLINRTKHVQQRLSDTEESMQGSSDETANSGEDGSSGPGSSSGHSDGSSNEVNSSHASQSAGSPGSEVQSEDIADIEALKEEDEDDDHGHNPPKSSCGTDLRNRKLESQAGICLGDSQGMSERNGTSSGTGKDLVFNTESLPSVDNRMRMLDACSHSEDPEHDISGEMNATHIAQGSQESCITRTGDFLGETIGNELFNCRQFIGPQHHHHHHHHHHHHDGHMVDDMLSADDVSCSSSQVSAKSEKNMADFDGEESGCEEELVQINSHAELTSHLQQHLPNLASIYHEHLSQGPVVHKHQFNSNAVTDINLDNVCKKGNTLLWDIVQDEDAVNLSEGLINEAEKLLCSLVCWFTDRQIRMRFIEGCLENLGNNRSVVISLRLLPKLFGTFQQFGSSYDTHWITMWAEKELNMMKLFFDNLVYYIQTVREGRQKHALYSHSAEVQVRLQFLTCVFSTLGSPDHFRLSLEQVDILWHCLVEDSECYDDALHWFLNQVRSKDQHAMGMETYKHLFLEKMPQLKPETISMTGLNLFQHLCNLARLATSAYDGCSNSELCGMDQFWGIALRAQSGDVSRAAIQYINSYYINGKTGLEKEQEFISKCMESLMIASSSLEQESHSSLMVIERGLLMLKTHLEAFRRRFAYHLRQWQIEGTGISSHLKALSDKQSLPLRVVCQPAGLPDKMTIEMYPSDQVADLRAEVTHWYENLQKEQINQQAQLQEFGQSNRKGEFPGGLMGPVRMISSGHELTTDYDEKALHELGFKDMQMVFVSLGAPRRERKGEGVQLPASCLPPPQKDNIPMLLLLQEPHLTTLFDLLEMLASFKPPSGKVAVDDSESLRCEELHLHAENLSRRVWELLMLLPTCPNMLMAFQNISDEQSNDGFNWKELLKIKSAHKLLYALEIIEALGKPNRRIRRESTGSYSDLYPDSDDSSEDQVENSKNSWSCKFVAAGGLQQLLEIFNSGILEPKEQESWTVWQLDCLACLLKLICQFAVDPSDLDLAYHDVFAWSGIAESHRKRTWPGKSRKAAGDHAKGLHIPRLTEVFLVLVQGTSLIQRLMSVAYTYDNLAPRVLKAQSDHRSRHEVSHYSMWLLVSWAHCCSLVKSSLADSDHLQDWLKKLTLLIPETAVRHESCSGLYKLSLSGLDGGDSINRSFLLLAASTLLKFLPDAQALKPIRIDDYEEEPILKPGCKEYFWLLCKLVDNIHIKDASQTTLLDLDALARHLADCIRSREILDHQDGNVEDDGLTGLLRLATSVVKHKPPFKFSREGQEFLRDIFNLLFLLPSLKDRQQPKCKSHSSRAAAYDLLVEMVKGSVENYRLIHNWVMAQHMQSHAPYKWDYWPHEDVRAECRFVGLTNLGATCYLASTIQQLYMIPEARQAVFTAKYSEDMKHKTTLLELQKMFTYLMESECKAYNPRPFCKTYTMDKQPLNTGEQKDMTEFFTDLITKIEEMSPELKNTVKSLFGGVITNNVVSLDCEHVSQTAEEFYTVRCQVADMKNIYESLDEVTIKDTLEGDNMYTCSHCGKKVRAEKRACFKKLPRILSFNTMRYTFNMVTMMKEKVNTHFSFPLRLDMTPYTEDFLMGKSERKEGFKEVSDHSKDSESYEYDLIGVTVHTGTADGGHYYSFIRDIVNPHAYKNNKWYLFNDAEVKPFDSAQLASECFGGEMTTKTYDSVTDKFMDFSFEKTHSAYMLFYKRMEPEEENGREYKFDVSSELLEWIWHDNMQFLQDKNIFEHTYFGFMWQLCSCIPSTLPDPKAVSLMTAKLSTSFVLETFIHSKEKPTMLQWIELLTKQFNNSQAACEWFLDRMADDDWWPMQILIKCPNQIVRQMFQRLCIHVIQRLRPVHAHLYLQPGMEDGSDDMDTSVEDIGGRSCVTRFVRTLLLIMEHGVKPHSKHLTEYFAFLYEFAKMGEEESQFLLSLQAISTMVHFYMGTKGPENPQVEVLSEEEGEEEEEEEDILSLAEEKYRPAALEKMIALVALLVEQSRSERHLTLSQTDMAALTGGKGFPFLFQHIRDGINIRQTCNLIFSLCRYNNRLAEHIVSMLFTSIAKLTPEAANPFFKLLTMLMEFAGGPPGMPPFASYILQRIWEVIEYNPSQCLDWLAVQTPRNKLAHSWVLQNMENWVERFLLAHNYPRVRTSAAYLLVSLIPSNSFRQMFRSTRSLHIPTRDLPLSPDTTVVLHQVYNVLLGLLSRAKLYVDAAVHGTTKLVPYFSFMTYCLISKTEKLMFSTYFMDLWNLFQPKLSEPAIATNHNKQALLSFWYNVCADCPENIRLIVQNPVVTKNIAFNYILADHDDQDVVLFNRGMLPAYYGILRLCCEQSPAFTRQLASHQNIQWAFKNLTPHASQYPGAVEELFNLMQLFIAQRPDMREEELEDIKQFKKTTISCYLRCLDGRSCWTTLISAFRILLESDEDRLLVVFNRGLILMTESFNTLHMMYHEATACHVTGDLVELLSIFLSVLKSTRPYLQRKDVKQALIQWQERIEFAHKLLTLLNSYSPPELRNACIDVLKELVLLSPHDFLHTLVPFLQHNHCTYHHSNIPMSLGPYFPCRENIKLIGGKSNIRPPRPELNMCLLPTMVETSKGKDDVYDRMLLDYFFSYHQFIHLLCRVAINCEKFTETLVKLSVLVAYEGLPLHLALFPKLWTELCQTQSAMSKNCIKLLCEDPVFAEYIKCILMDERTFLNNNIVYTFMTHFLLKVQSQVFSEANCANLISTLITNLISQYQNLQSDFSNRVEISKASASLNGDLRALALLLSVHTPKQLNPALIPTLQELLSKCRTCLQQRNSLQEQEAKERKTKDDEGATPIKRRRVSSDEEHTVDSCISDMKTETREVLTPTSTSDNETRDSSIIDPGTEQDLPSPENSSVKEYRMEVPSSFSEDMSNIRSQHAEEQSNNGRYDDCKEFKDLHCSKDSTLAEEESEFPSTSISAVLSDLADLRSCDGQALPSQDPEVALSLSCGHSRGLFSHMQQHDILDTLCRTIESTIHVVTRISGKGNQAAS
How it was run: (§1)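 Labelled DUBs were enriched with NeutrAvidin, digested with LysC and trypsin, and run by diaPASEF LC-MS/MS. The labelling used Biotin-Ahx-Ub-VS at 0.5 µM final for 1 h on HEK293T lysate (495 µg per sample) previously treated in triplicate with fragment at 200 µM or vehicle for 3 h. Values are average log2 fragment/vehicle ratios by unpaired t-test on global-median-normalised Spectronaut quantities of proteins with ≥2 unique peptides.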

USP36 = biological target: T1, USP36 (UniProt Q9P275)
T1 sequence (whole entry): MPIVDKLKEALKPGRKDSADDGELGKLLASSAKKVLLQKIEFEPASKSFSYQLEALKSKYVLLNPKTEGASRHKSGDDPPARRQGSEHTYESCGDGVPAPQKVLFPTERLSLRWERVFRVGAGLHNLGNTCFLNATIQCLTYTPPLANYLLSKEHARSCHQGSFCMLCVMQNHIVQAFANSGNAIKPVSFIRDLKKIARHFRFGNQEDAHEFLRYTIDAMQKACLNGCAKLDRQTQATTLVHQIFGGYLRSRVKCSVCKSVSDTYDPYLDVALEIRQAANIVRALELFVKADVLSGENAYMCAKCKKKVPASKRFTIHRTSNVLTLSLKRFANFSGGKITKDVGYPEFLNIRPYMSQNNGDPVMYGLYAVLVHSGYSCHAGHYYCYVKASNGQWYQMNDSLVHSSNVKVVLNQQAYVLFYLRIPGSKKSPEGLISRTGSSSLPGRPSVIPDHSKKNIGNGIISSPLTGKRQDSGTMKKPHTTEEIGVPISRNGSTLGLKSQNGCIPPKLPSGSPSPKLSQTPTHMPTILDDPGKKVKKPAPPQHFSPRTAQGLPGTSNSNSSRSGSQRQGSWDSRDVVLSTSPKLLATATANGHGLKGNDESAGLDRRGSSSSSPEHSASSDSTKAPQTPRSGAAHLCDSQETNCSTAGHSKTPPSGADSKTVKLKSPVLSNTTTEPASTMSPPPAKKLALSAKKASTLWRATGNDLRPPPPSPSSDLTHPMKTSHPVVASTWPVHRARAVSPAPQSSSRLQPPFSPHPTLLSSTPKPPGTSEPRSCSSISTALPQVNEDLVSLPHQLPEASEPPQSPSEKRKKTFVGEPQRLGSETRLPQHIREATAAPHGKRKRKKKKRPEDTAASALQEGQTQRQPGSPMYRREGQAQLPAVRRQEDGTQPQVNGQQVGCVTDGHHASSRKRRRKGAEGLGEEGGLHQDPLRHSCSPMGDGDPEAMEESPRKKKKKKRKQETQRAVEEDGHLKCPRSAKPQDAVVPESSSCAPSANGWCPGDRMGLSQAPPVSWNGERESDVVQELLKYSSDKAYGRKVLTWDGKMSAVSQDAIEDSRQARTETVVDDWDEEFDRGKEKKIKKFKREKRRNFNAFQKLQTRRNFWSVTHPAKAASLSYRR
How it was run: as §1

USP38 = biological target: T2, USP38 (UniProt Q8NB14)
T2 sequence (whole entry): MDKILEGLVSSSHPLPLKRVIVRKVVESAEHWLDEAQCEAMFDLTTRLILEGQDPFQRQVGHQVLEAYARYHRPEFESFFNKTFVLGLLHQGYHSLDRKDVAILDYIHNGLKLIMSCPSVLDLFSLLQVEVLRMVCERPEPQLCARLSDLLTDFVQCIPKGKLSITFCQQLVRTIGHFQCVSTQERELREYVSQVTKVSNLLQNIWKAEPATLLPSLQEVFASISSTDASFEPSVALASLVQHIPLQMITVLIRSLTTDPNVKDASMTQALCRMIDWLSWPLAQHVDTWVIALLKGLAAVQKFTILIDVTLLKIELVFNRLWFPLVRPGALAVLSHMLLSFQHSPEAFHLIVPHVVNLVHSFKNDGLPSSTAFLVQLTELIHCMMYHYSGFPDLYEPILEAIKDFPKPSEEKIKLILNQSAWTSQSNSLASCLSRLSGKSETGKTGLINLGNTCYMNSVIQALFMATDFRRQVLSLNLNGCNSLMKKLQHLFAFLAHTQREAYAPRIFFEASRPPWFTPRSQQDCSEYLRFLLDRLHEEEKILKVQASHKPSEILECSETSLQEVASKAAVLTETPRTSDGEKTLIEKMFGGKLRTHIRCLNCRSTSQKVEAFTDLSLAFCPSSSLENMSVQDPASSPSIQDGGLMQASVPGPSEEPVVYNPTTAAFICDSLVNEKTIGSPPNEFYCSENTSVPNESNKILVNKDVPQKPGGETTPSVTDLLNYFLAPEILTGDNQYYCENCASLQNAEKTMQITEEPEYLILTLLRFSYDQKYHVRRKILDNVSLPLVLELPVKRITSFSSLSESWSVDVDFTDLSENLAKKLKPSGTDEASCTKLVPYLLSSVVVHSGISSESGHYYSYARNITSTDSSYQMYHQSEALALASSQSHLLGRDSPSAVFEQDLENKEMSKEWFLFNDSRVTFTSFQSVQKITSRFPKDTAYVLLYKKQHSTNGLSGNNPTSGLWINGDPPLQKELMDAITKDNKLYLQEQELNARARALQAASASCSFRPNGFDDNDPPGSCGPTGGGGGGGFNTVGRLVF
How it was run: as §1

USP39 = biological target: T3, USP39 (UniProt Q53GS9)
T3 sequence (whole entry): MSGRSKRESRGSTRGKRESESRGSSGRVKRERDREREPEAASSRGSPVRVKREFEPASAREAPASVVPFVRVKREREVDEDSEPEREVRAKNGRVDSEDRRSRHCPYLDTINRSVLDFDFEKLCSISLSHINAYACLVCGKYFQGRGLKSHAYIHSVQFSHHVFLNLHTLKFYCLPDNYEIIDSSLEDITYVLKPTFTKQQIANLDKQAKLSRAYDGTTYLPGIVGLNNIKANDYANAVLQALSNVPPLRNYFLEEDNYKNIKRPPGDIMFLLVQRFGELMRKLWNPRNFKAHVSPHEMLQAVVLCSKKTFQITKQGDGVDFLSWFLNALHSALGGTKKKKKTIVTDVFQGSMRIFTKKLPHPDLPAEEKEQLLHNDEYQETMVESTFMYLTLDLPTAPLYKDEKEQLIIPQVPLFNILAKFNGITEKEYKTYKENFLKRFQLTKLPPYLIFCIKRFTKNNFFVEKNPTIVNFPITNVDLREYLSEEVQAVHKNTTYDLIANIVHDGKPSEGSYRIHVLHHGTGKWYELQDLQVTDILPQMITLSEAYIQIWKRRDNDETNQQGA
How it was run: as §1

USP4 = biological target: T4, USP4 (UniProt Q13107)
T4 sequence (whole entry): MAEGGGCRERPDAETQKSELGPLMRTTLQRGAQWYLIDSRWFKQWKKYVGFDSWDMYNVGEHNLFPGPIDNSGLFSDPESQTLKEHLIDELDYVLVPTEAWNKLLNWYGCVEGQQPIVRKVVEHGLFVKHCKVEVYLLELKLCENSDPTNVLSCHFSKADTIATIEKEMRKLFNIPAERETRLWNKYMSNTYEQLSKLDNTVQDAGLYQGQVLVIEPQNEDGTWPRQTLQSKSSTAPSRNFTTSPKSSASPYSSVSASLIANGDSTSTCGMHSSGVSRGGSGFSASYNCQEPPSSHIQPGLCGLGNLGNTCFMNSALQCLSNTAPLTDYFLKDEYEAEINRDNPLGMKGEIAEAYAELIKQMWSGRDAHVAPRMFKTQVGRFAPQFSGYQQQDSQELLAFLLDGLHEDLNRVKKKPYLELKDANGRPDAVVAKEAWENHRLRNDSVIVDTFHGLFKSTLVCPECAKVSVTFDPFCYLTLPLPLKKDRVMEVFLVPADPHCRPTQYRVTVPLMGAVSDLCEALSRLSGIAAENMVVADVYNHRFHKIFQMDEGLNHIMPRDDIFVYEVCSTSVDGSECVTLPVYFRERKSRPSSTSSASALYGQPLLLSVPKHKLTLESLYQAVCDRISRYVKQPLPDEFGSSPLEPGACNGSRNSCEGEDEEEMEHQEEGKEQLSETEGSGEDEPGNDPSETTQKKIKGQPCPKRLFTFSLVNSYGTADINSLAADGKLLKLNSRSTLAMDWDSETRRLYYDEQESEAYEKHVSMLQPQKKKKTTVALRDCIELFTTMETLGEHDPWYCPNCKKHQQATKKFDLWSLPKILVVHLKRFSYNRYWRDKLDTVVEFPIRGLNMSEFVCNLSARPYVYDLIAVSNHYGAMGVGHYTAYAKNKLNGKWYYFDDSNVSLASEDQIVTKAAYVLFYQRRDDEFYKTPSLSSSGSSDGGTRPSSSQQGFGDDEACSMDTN
How it was run: as §1

Measured: log2 ratio of Biotin-Ahx-Ub-VS probe labelling

O=C(CCl)NCCC1COCCO1 (stereo not given)
inactive: USP34 -0.0886 | USP36 -0.0548 | USP38 -0.0125 | USP39 0.0236 | USP4 -0.00705
